Assay [1] has as its target Ubiquitin carboxyl-terminal hydrolase 1 (Homo sapiens) (UniProt O94782). Kind of assay: Inhibitors of USP1/UAF1: Pilot qHTS (AID 504865). Further: nearly all actives have a fitted effect of over 35% in size. Further: potency means the concentration at half of the fitted maximal effect. The procedure, abridged:
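Kinetic fluorescence assay: 1nM USP1/UAF1, 15 min compound preincubation, then 150nM Ub-Rho; 480/540 nm.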
Background: In qHTS, concentration-response curves come from the screen itself.

Assay [2] has as its target Luciferin 4-monooxygenase (Photinus pyralis) (UniProt P08659). Put plainly: Biochemical firefly luciferase enzyme assay for NPC (AID 624030). Further: nearly all actives have a fitted effect of over 70% in size. Further: potency means the concentration at half of the fitted maximal effect. An outline of the steps:
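Purified P. pyralis luciferase at 10 nM in 50 mM Tris Acetate (final), luminescence read within 5 minutes of enzyme addition to compounds. Activity normalised to PTC124 versus DMSO; concentration-response curves classed by r2, magnitude and activity.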

A short description of assay [3]: qHTS profiling for inhibitors of Plasmodium falciparum proliferation (AID 504749). Further: potency means the concentration at half of the fitted maximal effect.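 On activity, negative = inhibition: 0% = DMSO vehicle and full inhibition = artemisinin control.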 On all read-outs here: nearly all actives have a fitted effect of over 60% in size. The settings on record: P. falciparum in erythrocytes, SYBR Green DNA, 72 h; for activity, negative = inhibition: at 28.7 µM (top of the series). The procedure, abridged: (§1)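 P. falciparum-infected erythrocytes (0.3% parasitemia, 2.5% hematocrit) incubated with compound 72 h at 37 C, 5% CO2. Parasite DNA detected by SYBR Green after lysis, overnight at room temperature; normalised to 0.29 uM artemisinin and DMSO.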

For a further assay, the system named is ATS189. The assay is described as above. The note with it: P. falciparum in erythrocytes, SYBR Green DNA, 72 h; series mostly up to 28.7 µM. An outline of the steps: as §1
Another assay has as its system CP185. The description is as above. The note with it: P. falciparum in erythrocytes, SYBR Green DNA, 72 h; series mostly up to 28.7 µM. An outline of the steps:
as §1

A further assay deals with CP201. Described as above. The settings on record: P. falciparum in erythrocytes, SYBR Green DNA, 72 h; series mostly up to 28.7 µM. The procedure, abridged: as §1
A further assay deals with CP238. Described as above. The note with it: P. falciparum in erythrocytes, SYBR Green DNA, 72 h; series mostly up to 28.7 µM. An outline of the steps:
as §1

The next assay deals with CP252. The description is as above. The note with it: P. falciparum in erythrocytes, SYBR Green DNA, 72 h; series mostly up to 28.7 µM. An outline of the steps:
as §1

A further assay relates to CP265. The assay is described as above. The settings on record: P. falciparum in erythrocytes, SYBR Green DNA, 72 h; series mostly up to 28.7 µM. The procedure, abridged:
as §1

A further assay concerns CP286. The description is as above. The note with it: P. falciparum in erythrocytes, SYBR Green DNA, 72 h; series mostly up to 28.7 µM. An outline of the steps:
as §1

A further assay relates to CP305. The assay is described as above. The note with it: P. falciparum in erythrocytes, SYBR Green DNA, 72 h; series mostly up to 28.7 µM. An outline of the steps:
as §1

A further assay relates to CP325. Described as above. The settings on record: P. falciparum in erythrocytes, SYBR Green DNA, 72 h; series mostly up to 28.7 µM. The procedure, abridged: as §1
The next assay deals with FAB9. The assay is described as above. The note with it: P. falciparum in erythrocytes, SYBR Green DNA, 72 h; series mostly up to 28.7 µM. An outline of the steps:
as §1

Another assay concerns PC15. The description is as above. The note with it: P. falciparum in erythrocytes, SYBR Green DNA, 72 h; series mostly up to 28.7 µM. An outline of the steps:
as §1

The next assay concerns PC49. The description is as above. The note with it: P. falciparum in erythrocytes, SYBR Green DNA, 72 h; series mostly up to 28.7 µM. The procedure, abridged:
as §1

Assay [4] deals with Cytochrome P450 3A4 (Homo sapiens) (UniProt P08684). Kind of assay: qHTS Assay for Inhibitors and Substrates of Cytochrome P450 3A4 (AID 884). Further: nearly all actives have a fitted effect of over 50% in size. Further: potency means the concentration at half of the fitted maximal effect. An outline of the steps:
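20 nM human CYP3A4 with 25 uM Luciferin-PPXE (at KM) in 200 mM KPO4, preincubated 10 min with compound; NADPH regeneration started a 60 min RT reaction. Luciferin detected by luminescence, normalized to 57 uM ketoconazole as full inhibition.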

The target in assay [5] is DNA dC->dU-editing enzyme APOBEC-3G (Homo sapiens) (UniProt Q9HC16). Put plainly: qHTS for inhibitors of Vif-A3G interactions: Validation (AID 588379). Further: 0% is about no effect. The procedure, abridged: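 HeLa cells stably expressing Vif and A3G-eYFP, 700 cells/well, incubated overnight at 37 deg C, then exposed to compound overnight at 37 deg C. Inhibition of Vif-mediated degradation read as increased yellow fluorescence (Ex 488/Em 500-530) by laser-scanning cytometry.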

For assay [6], the target named is Cytochrome P450 3A4 (Homo sapiens) (UniProt P08684). Put plainly: qHTS Assay for Activators of Cytochrome P450 3A4 (AID 885). Further: nearly all actives have a fitted effect of over 65% in size. An outline of the steps: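 20nM CYP3A4 + 25uM Luciferin-PPXE (=KM), 200mM KPO4; cpd 10 min RT; NADPH regen, 60 min RT; stop w/ detection buffer, 20 min; luminescence. Normalized to 57 uM ketoconazole.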
A short description of assay [7]: Confirmation and Secondary Assay for Modulators of Hemoglobin Beta Chain Splicing at IVS2 654 locus (AID 910).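 Further: HeLa cells stably carrying EGFP split by mutant beta-globin IVS2-654 intron; % of control where 0% means no effect.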 The procedure, abridged:
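HeLa cells stably expressing EGFP interrupted by β-globin IVS2-654 intron, seeded overnight in Opti-MEM/2% FCS, then treated 2 days at 37 °C. Restored splicing read as total peak GFP intensity per well by laser scanning cytometry (488 nm excitation, 500–520 nm emission); 500 nM antisense PNA as control.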

Values without a mark were called inactive. Results filed as inconclusive are left out. The source made the active and inactive calls. The call rests on the fitted dose curve; in most records, active means well fitted curve in the direction sought with a large enough effect; inconclusive means small, poorly fitted or top-dose-only effect, or another doubt; inactive means no such curve, though single readings can be large; an effect the other way counts as inactive or inconclusive.

Sequence of Luciferin 4-monooxygenase (Photinus pyralis) (P08659 whole entry, looked up): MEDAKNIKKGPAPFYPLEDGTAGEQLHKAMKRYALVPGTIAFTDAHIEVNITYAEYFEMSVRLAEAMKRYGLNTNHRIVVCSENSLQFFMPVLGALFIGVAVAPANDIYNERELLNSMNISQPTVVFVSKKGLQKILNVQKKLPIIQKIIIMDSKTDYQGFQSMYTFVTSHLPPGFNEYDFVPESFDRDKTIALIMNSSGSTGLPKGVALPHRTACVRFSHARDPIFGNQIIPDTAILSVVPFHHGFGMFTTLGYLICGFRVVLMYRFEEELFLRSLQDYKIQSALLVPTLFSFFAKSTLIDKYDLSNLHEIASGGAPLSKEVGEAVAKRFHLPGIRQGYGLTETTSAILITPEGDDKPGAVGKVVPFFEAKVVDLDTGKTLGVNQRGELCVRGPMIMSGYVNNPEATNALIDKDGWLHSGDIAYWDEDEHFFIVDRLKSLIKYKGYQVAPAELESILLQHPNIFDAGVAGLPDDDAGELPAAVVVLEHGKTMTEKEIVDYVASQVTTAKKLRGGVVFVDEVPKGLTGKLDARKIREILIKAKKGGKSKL
Sequence of Ubiquitin carboxyl-terminal hydrolase 1 (Homo sapiens) (O94782 whole entry, looked up): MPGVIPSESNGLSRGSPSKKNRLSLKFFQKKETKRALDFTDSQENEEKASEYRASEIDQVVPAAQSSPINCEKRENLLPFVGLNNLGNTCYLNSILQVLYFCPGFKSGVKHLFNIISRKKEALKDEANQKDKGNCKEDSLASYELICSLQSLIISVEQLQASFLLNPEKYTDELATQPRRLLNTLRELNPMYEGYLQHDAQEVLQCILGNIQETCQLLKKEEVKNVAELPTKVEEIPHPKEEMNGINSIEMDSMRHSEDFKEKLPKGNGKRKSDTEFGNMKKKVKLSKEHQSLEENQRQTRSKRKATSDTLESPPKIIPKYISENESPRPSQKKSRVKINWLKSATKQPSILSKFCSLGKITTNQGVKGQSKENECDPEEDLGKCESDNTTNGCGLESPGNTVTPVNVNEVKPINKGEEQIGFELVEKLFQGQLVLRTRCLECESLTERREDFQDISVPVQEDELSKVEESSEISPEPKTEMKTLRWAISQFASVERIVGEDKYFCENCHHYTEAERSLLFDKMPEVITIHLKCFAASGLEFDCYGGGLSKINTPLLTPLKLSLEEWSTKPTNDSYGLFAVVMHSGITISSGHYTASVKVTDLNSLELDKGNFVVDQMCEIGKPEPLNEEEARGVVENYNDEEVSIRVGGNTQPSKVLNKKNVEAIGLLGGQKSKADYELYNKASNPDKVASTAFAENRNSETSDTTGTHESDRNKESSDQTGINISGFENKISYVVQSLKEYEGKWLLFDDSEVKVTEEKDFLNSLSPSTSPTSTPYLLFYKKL
Sequence of DNA dC->dU-editing enzyme APOBEC-3G (Homo sapiens) (Q9HC16 whole entry, looked up): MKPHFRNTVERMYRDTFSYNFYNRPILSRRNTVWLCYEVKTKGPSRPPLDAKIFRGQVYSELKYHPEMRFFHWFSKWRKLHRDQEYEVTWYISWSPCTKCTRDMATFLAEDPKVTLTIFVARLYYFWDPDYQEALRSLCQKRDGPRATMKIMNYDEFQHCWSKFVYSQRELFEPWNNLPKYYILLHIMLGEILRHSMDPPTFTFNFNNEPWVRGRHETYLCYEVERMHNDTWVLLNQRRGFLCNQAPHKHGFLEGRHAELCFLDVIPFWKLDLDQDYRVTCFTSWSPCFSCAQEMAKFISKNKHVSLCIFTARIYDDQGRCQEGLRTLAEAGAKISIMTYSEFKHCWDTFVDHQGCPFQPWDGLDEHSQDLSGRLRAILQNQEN
Sequence of Cytochrome P450 3A4 (Homo sapiens) (P08684 whole entry, looked up): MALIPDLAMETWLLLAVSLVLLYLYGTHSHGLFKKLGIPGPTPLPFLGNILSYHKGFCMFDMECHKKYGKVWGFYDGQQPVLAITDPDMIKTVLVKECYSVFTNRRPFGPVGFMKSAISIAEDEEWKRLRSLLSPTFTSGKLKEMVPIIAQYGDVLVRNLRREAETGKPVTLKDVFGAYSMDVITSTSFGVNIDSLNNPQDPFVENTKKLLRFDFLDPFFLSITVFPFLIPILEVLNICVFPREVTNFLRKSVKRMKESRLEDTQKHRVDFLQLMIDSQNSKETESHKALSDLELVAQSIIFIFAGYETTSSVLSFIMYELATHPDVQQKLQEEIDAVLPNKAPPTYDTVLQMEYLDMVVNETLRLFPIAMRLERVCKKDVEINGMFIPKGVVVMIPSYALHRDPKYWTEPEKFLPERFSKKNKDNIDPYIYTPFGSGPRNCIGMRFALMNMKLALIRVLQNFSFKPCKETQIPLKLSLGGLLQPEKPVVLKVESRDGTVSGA

For the compound `CCC(Oc1ccccc1)C(=O)NC1C(=O)N2C1SC(C)(C)C2C(=O)O` (stereo unspecified), the Potency entry (in assay [1]; in assay [2]; in the assay with ATS189; in the assay with CP185; with CP201; with CP238) was “inactive” throughout. Further, the Potency result in the assay on CP252, with CP265, in the assay on CP286, with CP305, in the assay on CP325 and in the assay on FAB9 was “inactive” throughout. The Potency result in the assay on PC15 and in the assay with PC49 was “inactive” in each case. Also, the activity, negative = inhibition in assay [3] (parasite line A) was -3.05%; in assay [3] (parasite line B) it was 10.5%.

As to `C[C@H]1O[C@@H](O[C@H]2[C@@H](O)C[C@H](O[C@H]3[C@@H](O)C[C@H](O[C@H]4CC[C@]5(C)C6CC[C@]7(C)[C@@H](C8=CC(=O)OC8)CC[C@]7(O)C6CC[C@@H]5C4)O[C@@H]3C)O[C@@H]2C)C[C@H](O)[C@@H]1O` (stereo partly specified), the Potency result in assay [4], in assay [1] and in [5] was “inactive” in each case.

Take `O=C(OCC1OC(OC(=O)c2cc(O)c(O)c(OC(=O)c3cc(O)c(O)c(O)c3)c2)[C@@H](OC(=O)c2cc(O)c(O)c(OC(=O)c3cc(O)c(O)c(O)c3)c2)C(OC(=O)c2cc(O)c(O)c(OC(=O)c3cc(O)c(O)c(O)c3)c2)C1OC(=O)c1cc(O)c(O)c(OC(=O)c2cc(O)c(O)c(O)c2)c1)c1cc(O)c(O)c(OC(=O)c2cc(O)c(O)c(O)c2)c1` (stereo partly specified): the Potency in [4] was 3.98 µM (active); in assay [1] it was 3.98 µM (active); in assay [2] it was 12.8 µM (active); in [3] (parasite line A), 2.51 µM (active); in [3] (parasite line B) it was 3.55 µM (active); in the assay on ATS189, 2.51 µM (active). For the same compound, the Potency with CP185 was 2.82 µM (active); in the assay on CP201 it was 4.78 µM (active); with CP238, 2.51 µM (active); with CP252, 2.51 µM (active); in the assay on CP265 it was 2.51 µM (active); with CP286, 2.24 µM (active). For the same compound, the Potency is 3.38 µM (active) in the assay with CP305; 3.01 µM (active) in the assay with CP325; 11.2 µM (active) in the assay with FAB9; 7.94 µM (active) in the assay on PC15; 11.2 µM (active) in the assay with PC49. In addition, the Potency result in assay [6] is “inactive”. The call in assay [7] was inactive.

For the compound `O=C(/C=C/c1ccc(O)cc1)c1cccs1`, the Potency in [4] was 1.26 µM (active). For the same compound, the Potency entry in assay [6], in [1] and in assay [5] was “inactive” each time.

Turning to `COc1cc(OC)c2c(c1)OC(c1ccccc1)CC2=O` (stereo unspecified), in [4], the Potency is 12.6 µM (active). Moreover, the Potency result in [6], in assay [1] and in assay [5] was “inactive” throughout.

On to `Cc1csc(-c2nc3ccccc3n2C)n1`, for which the Potency in assay [4] is 31.6 µM (active). For the same compound, the Potency result in [6], in [1] and in assay [5] was “inactive” throughout.

With `COc1ccc(-c2nc3ccc(C4=C(C)CC(=O)NN4)cc3[nH]2)cc1`, in assay [2], the Potency is 12.8 µM (active). Besides, the activity, negative = inhibition in [3] (parasite line B) was -13%. Besides, the Potency result in the assay with ATS189, in the assay on CP185, with CP201, in the assay with CP238, with CP252 and in the assay with CP265 was “inactive” each time. Further, the Potency entry with CP286, in the assay with CP305, in the assay on CP325, with FAB9, with PC15 and in the assay on PC49 was “inactive” in each case.

For the compound `Nc1nc2c(c(=O)[nH]1)N=C(CNc1ccc(C(=O)NC(CCC(=O)O)C(=O)O)cc1)CN2` (stereo unspecified), the Potency entry in [4], in assay [1] and in assay [5] was “inactive” each time.

In the case of `O=c1cc(-c2ccc(O)cc2)oc2cccc(O)c12`, the Potency in [4] was 0.794 µM (active). Also, the Potency result in [6], in [1] and in assay [5] was “inactive” throughout.

Values taken from PubChem BioAssay (NCATS).
